{"source": "PubChem BioAssay (NCATS)", "note": "Where “and” joins values, the source holds several entries; their conditions need not be identical. Equal values may be shown once. Results filed as inconclusive are left out. Calls of active or inactive are those of the source. Calls come from the whole dose curve; as a rule, active = well fitted inhibition curve with a large enough effect; inconclusive = small, poorly fitted or top-dose-only effect; inactive = flat fitted curve, though single readings scatter. % is set by controls: 0 for no effect and ±100 for the full control effect; potency is the fitted concentration of half-maximal effect.", "data": [{"test_system": "CRL-7250", "assay": "Cytotoxic Profiling of Annotated Libraries Using Quantitative High-Throughput Screening (AID 1296008); note: nearly all actives have a fitted effect of over 60% in size", "details": "Five cell lines viability, CellTiter-Glo ATP luminescence, 48-72 h; max response: active compounds read low", "summary_of_the_method": "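Cells exposed to compounds for 48 or 72 hr at 37 degrees Celsius. Viability read as ATP-coupled luminescence with CellTiter-Glo after 10 min at room temperature.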", "values": [{"molecule": "CCC(=C(c1ccccc1)c1ccc(OCCN(C)C)cc1)c1ccccc1", "max response": "3.45% (inactive)"}, {"molecule": "CN1CCC(CNc2ccc3ncc(-c4cccc(OC(F)(F)F)c4)n3n2)CC1", "Potency": "4.69 µM (active)"}, {"molecule": "Cn1cc(-c2ccncc2)c(-c2ccc(OCc3ccc4ccccc4n3)cc2)n1", "Potency": "2.64 µM (active)"}, {"molecule": "Cc1cc(N2CCOCC2)cc2[nH]c(-c3c(NC[C@@H](O)c4cccc(Cl)c4)cc[nH]c3=O)nc12", "Potency": "11.8 µM (active)"}, {"molecule": "CC(=O)SC[C@@H](C)C(=O)N1CCC[C@H]1C(=O)N[C@@H](Cc1ccccc1)C(=O)O", "max response": "1.31% (inactive)"}, {"molecule": "O=C(NC1CCNCC1)c1[nH]ncc1NC(=O)c1c(Cl)cccc1Cl", "Potency": "0.332 µM (active)"}, {"molecule": "C=CC(=O)Nc1cccc(Oc2nc(Nc3ccc(N4CCN(C)CC4)cc3)ncc2Cl)c1", "Potency": "4.18 µM (active) and 920 nM (active)"}, {"molecule": "COc1ccc(C=Cc2cc(OC)c(OC)c(OC)c2)cc1O", "max response": "-82.4% (inactive)"}, {"molecule": "COCCOc1ccc2c(c1)ncn2-c1ccc2cccc(N3CCC(N)CC3)c2n1", "Potency": "4.69 µM (active) and 8.2 µM (active)"}, {"molecule": "CN(C)CCCN=c1c2ccccc2n(C)c2[nH]c(=O)n(C)c(=O)c12", "Potency": "11.8 µM (active)"}, {"molecule": "N#CCNC(=O)c1ccc(-c2ccnc(Nc3ccc(N4CCOCC4)cc3)n2)cc1", "Potency": "7.43 µM (active) and 6.51 µM (active)"}, {"molecule": "Cc1c(Cn2c(C)nc3c(C(=O)O)cc(N4CCOCC4)cc32)cccc1C(F)(F)F", "max response": "-5.25% (inactive)"}, {"molecule": "Cc1cc(Nc2cc(N3CCN(C)CC3)nc(C=Cc3ccccc3)n2)n[nH]1", "Potency": "5.4 µM (active)"}, {"molecule": "CNC(=O)c1ccccc1Nc1nc(Nc2ccc(N3CCOCC3)cc2OC)ncc1Cl", "Potency": "7.43 µM (active) and 4.11 µM (active)"}, {"molecule": "Cc1cn2c(-c3cn[nH]c3)cnc2c(Nc2ccc(C(=O)N3CCNCC3)cc2F)n1", "Potency": "6.51 µM (active)"}, {"molecule": "CC(NCc1ccc2c(c1)nc(NC(=O)c1ccc(-c3cn[nH]c3)s1)n2CC(C)(C)O)C(C)(C)C", "note": "(centres undefined)", "Potency": "0.296 µM (active)"}, {"molecule": "Cc1c(CN2CCN(S(C)(=O)=O)CC2)sc2c(N3CCOCC3)nc(-c3cnc(N)nc3)nc12", "Potency": "166 nM (active) and 259 nM (active)"}, {"molecule": "C#Cc1cccc(Nc2ncnc3cc(OC)c(OCCCCCCC(=O)NO)cc23)c1", "Potency": "4.69 µM (active)"}, {"molecule": "CC(C)(C)c1cnc(CSc2cnc(NC(=O)C3CCNCC3)s2)o1", "Potency": "0.132 µM (active)"}, {"molecule": "Cc1cnc(Nc2ccc(F)cc2Cl)nc1-c1c[nH]c(C(=O)N[C@H](CO)c2cccc(Cl)c2)c1", "Potency": "18.7 µM (active) and 20.6 µM (active)"}, {"molecule": "O=C(Cc1ccc(-c2ccc(OCCN3CCOCC3)cc2)cn1)NCc1ccccc1", "Potency": "23.5 nM (active) and 1.3 µM (active)"}, {"molecule": "O=C(Nc1cn[nH]c1-c1nc2ccc(CN3CCOCC3)cc2[nH]1)NC1CC1", "Potency": "1.3 µM (active)"}, {"molecule": "Nc1ccccc1NC(=O)c1ccc(CNC(=O)OCc2cccnc2)cc1", "Potency": "9.2 µM (active)"}, {"molecule": "CNc1nccc(-c2cccnc2Oc2cc(C(=O)Nc3cccc(C(F)(F)F)c3)ccc2C)n1", "Potency": "7.31 µM (active)"}, {"molecule": "Cn1c(=O)n(-c2ccc(C(C)(C)C#N)cc2)c2c3cc(-c4cnc5ccccc5c4)ccc3ncc21", "Potency": "259 nM (active) and 235 nM (active)"}, {"molecule": "COc1cccc(-c2ccc(NC(=O)C3=C(C(=O)O)CCC3)c(F)c2)c1", "max response": "-3.86% (inactive) and -6.53% (inactive)"}, {"molecule": "CC(C)c1cc(-c2n[nH]c(=O)n2-c2ccc3c(ccn3C)c2)c(O)cc1O", "Potency": "148 nM (active) and 103 nM (active)"}, {"molecule": "Cn1cc(-c2[nH]c3cc(NC(=O)[C@H](N)C4CCCCC4)cc4c3c2C=NNC4=O)cn1", "Potency": "1.87 µM (active) and 2.59 µM (active)"}, {"molecule": "O=C(Nc1ncc(-c2cc(C(F)F)nn2-c2c(Cl)cccc2Cl)s1)C1CC1", "Potency": "1.48 µM (active) and 3.66 µM (active)"}, {"molecule": "CC1(C)CC(=O)c2c(C(F)(F)F)nn(-c3ccc(C(N)=O)c(NC4CCC(OC(=O)CN)CC4)c3)c2C1", "note": "(centres undefined)", "Potency": "469 nM (active) and 231 nM (active)"}, {"molecule": "COc1ccc(-c2cc3c(C)nc(N)nc3n(C3CCC(OCCO)CC3)c2=O)cn1", "note": "(centres undefined)", "Potency": "23.5 nM (active) and 231 nM (active)"}, {"molecule": "OCc1ccc(-c2ccc(-c3ccc(CO)s3)o2)s1", "max response": "-8.37% (inactive)"}, {"molecule": "COc1c(OCCCN2CCOCC2)ccc2c3n(c(=NC(=O)c4cnc(N)nc4)nc12)CCN3", "Potency": "2.29 µM (active)"}, {"molecule": "Clc1cccc(-c2nnnn2Cc2cccnc2)c1Cl", "max response": "-2.93% (inactive)"}]}]}
